In PubChem BioAssay (EPA / NIEHS) one finds AC50 and outcome data, which are given here for 16 molecules.

In general, AC50 refers to the concentration giving half of the maximal activity seen.

The structures appear in SMILES notation. Calls of active or inactive are those of the source. The calls were made as follows: active = hit-call score of the fitted dose curve at least 0.9, where 1 is the maximum; inactive = score below 0.9.

Read-out in the assay: DNA damage-inducible transcript 3 (DDIT3), DDIT3 (gene 1649)
Nature of the assay: LTEA_HepaRG_DDIT3: Life Technologies and Expression Analysis (LTEA) Assay for DNA damage-inducible transcript 3 (DDIT3) using HepaRG (AID 2283488). The conditions noted are these: mRNA level, 48 h; actives raise or lower the signal. The method, then:
LTEA_HepaRG is a cell based, multiplexed-readout assay that uses HepaRG, a human liver cell line, with measurements taken at 48 hours after chemical dosing on a 96-well plate.LTEA_HepaRG_DDIT3 is one of 102 assay component(s) measured in the LTEA HepaRG cell culture assay. It is a marker of Oxidative Stress.Data from the assay component LTEA_HepaRG_DDIT3 was analyzed into 1 endpoint. This assay endpoint, LTEA_HepaRG_DDIT3, was analyzed with bidirectional fitting relative to DMSO as the negative control and baseline of activity. Using a type of inducible reporter, measures of mRNA induction for gain or loss-of-signal activity can be used to understand regulation of transcription factor activity. To generalize the intended target to other relatable targets, this assay endpoint is annotated to the dna binding intended target family, where the subfamily is basic leucine zipper.
A total of 1060 chemcials from the ToxCast library were tested in eight-point concentration-response experiments. Cell culture and cytotoxicity assays were conducted at Thermo Fisher Scientific's Custom Services facility (Madison, WI). A single lot of human HepaRG cells (Thermo Fisher Scientific, Frederick, MD) was used for the cell culture experiments. 96-well format collagen type I coated plates of human HepaRG cells were prepared using established methods. Briefly, cryopreserved HepaRG cells were thawed, plated at a density of approximately 100,000 cells/well in HepaRG Thaw, Plate, and General Purpose media (HPRG770, Thermo Fisher Scientific), and incubated for 48 hours. 0.5% DMSO was selected as vehicle control to balance the requisite need of DMSO in HepaRG cultures to maintain differentiation (for example, baseline metabolism, proportions of hepatocytes vs. cholangiocytes), while enabling further hepatic receptor pathway activation (for example, PXR and CAR) in response to chemical exposure. 48 hours after plating, the culture medium was replaced with HepaRG Serum-Free Incudtion Media. Cells were exposed to each test chemical in duplicate and maintained in CO2 incubators for another 48 hours. Chemical plates were thawed to room temperature and 200x concentrations of treatment groups were prepared. 8-point conentration-reponse curves were made with the highest exposure at 100 uM, followed by half-log dilutions, all in 0.5% DMSO. Each test plate contained variouse controls, induction positive controls (1mM phenobarbital), cytotoxicity positive controls ([…] aflatoxin B1), vehicle controls (0.5% DMSO), and total lysis controls (0.5% DMSO). Cell morphology images were taken using an Essen IncuCyte FLR automated microscope, with six 96-well plates imaged in about 24 minutes. Images were captured and exported and JPEG files. Spent culture media was transfered to black-well plates for the LDH assay, and remaining media was sorted at -80 C for later use. Cells were treated with RLT buffer and frozen until shipped for gene expression analysis. Total RNA was isolated from the cell suspension in 75 uL of Buffer RLT (Qiagen, Germantown, MD 20874) by Quintiles/Expression Analysis (Durham, NC) using a custom isolation procedure. Total RNA from each plate well was transferred to a preamplification plate. Fluidigm's 96.96 Dynamic ArrayTM (Fluidigm, Amsterdam, the Netherlands) technology was used for gene expression analyses by quantitative reverse transcription polymerase chain reaction (qRT-PCR, performed by Quintiles/Expression Analysis, Durham, NC)89. Standard TaqManTM Assays (Applied Biosystems/ThermoFisher Scientific, Foster City, CA) were used to assess the expression of 93 genes selected based on their selectivity and sensitivity to important hepatic receptors known to be modulated by environmental chemicals; importance in human hepatocyte functionality; and hepatotoxicity. […]
For `CCCCCCCCCCCCOS(=O)(=O)O`, the half-maximal activity concentration (AC50) was 71.9 µM (active).

Regarding `CC(=O)Nc1ccc(O)cc1`, the result was inactive.

Take `Cc1[nH]nc2c1N=C(c1ccccc1Cl)c1cc([N+](=O)[O-])ccc1N2`: the result was inactive.

Regarding `CCCCc1oc2ccccc2c1C(=O)c1cc(I)c(OCCN(CC)CC)c(I)c1`, the AC50 is 56.8 µM (active).

With `O=C(c1ccccc1)c1ccccc1`, the molecule was classed as inactive.

As to `CCCCCCCCCCCCCCC`, the molecule was classed as inactive.

With `CN(Cc1cnc2nc(N)nc(N)c2n1)c1ccc(C(=O)N[C@@H](CCC(=O)O)C(=O)O)cc1`, the outcome was inactive.

Regarding `CN(C)CCOC(c1ccccc1)c1ccccc1`, the molecule was called inactive.

`CCCCC=O`: the outcome was inactive.

In the case of `CS(=O)(=O)c1ccc([C@@H](CC2CCCC2)C(=O)Nc2cnccn2)cc1Cl`, the AC50 was 71.2 µM (active).

`O=C1NS(=O)(=O)c2ccccc21`: the call was inactive.

Turning to `N=C(N)c1ccc(OCCCCCOc2ccc(C(=N)N)cc2)cc1`, the half-maximal activity concentration (AC50) is 3.45 µM (active).

Turning to `O=C(CCCN1CCC(O)(c2ccc(Cl)cc2)CC1)c1ccc(F)cc1`, the concentration at half-maximal activity (AC50) is 73.9 µM (active).

As to `CCC(C)c1ccccc1O` (stereo unspecified), the outcome was inactive.

Turning to `CCCCC(CC)C(=O)O` (stereo unspecified), the molecule was called inactive.

Take `OCC(CO)(CBr)CBr`: the call was inactive.
